Experimental data reported in the supplement of paper PMC7156485.

Key:
Settings in all cases: concentration: 10 µM; 24 h
[1] = tested on: HCC1569; test: cell number relative to DMSO (% of DMSO); higher = more cells (less growth inhibition / toxicity)
Summary of the method: (§1)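 HCC1569 and TDF cells (800 per well, 384-well plates, RPMI with 10% FBS) were treated with compounds at 10 µM for 24 h at 37 °C, in triplicate. Cells were fixed in 3.7% formaldehyde and stained with a rabbit anti-H1.0 antibody, an AlexaFluor 647 secondary and DAPI; six fields per well were imaged at ×10. H1.0 nuclear intensity or cell number is expressed as percent of the plate DMSO control, taking the median of replicates. HCC1569 values were smoothed for positional effects.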

[2] = tested on: TDF; test: as above
Summary of the method: as §1

[3] = tested on: TDF; test: H1.0 immunofluorescence intensity relative to DMSO (% of DMSO); higher = stronger H1.0 induction, active = 120 or more
Summary of the method: as §1

[4] = tested on: HCC1569; test: H1.0 immunofluorescence intensity relative to DMSO (% of DMSO); higher = stronger H1.0 induction, active = 140 or more
Summary of the method: as §1
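Throughout, for H1.0 immunofluorescence intensity relative to DMSO: TDF is a line of transformed human dermal fibroblasts of mesenchymal origin.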
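Throughout, for cell number relative to DMSO: TDF denotes transformed human dermal fibroblasts of mesenchymal origin.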

| Structure (SMILES) | cell number [1] | cell number [2] | H1.0 immunofluorescence intensity [3] | H1.0 immunofluorescence intensity [4] |
| --- | --- | --- | --- | --- |
| Cc1cccc(C#Cc2ccccc2)n1.Cl [6-Methyl-2-(phenylethynyl)pyridine hydrochloride] | 99.9 | 105 | 91.5 (inactive) | 96.7 (inactive) |
| CCCCCCCCC=CCCCCCCCCCCCC(=O)O [13(E)-Docosenoic acid] | 104 | 108 | 96 (inactive) | 101 (inactive) |
| CCCCCCCCCCCC=CCCCCCC(=O)O [7(Z)-Nonadecenoic acid] | 97.8 | 104 | 101 (inactive) | 96.9 (inactive) |
| O=C(O)C=CC(=O)O.O=C(O)C=CC(=O)O.OCCOCCN1CCN(C2=Nc3ccccc3Sc3ccccc32)CC1 [Quetiapine Fumarate] | 99.3 | 97.8 | 94.5 (inactive) | 100 (inactive) |
| Cl.NC1(C(=O)O)CCCCC1 [1-Amino-1-cyclohexanecarboxylic acid hydrochloride] | 100 | 106 | 95.3 (inactive) | 86.6 (inactive) |
| CCC(C)C(=O)OC1CC(O)C=C2C=CC(C)C(CCC3CC(O)CC(=O)O3)C21 (configuration not stated) [Pravastatin Lactone] | 101 | 109 | 91.6 (inactive) | 110 (inactive) |
| CC(=O)OCC(=O)C1(O)CCC2C3CCC4=CC(=O)CCC4(C)C3C(=O)CC21C (configuration not stated) [Cortisone 21-acetate] | 101 | 120 | 97.5 (inactive) | 89.1 (inactive) |
| Cn1cc(C2=C(c3cn(CCCSC(=N)N)c4ccccc34)C(=O)NC2=O)c2ccccc21 | 53.9 | 21.3 | 113 (inactive) | 238 (active) |
